Laboratory results taken from the supplement of paper PMC6555819.

Legend:
Experiment in all cases: PBM binding z-score (relative to random genomic background probes); higher = stronger binding; sequences stand for … in GC…GCGATTGACAGCGTAGAATGAAGG
[1] = test system: FXR:RXRa (NR concentration 270 nM, RXRa partner concentration 90 nM)
How it was run: (§1)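 On custom Agilent 4×180K arrays, double-stranded probes with 34-nt variable regions carried direct-repeat seeds, single-nucleotide variants, half-site ablations or random human genomic background. Ligand-free nuclear receptor dimers were applied for 1 h, and binding was read with antibodies against each partner (one per run). Binding z-scores come from regression-normalized fluorescence, with the random background probes as reference.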

[2] = test system: LXRa:RXRa (NR concentration 270 nM, RXRa partner concentration 90 nM)
How it was run: as §1

[3] = test system: LXRa homodimer (NR concentration 270 nM)
How it was run: as §1

[4] = test system: LXRb:RXRa (NR concentration 270 nM, RXRa partner concentration 90 nM)
How it was run: as §1

[5] = test system: LXRb homodimer (NR concentration 270 nM)
How it was run: as §1

[6] = test system: PPARa:RXRa (NR concentration 270 nM, RXRa partner concentration 90 nM)
How it was run: as §1

[7] = test system: PPARg:RXRa (NR concentration 180 nM, RXRa partner concentration 90 nM)
How it was run: as §1

[8] = test system: PPARg:RXRa 270nM:90nM, anti-RXR (NR concentration 270 nM, RXRa partner concentration 90 nM)
How it was run: as §1

[9] = test system: PPARg:RXRa 30nM:10nM, anti-RXR (NR concentration 30 nM, RXRa partner concentration 10 nM)
How it was run: as §1

[10] = test system: PPARg:RXRa 90nM:30nM, anti-RXR (NR concentration 90 nM, RXRa partner concentration 30 nM)
How it was run: as §1

Row | Sequence | PBM binding z-score [1] | PBM binding z-score [2] | PBM binding z-score [3] | PBM binding z-score [4] | PBM binding z-score [5] | PBM binding z-score [6] | PBM binding z-score [7] | PBM binding z-score [8] | PBM binding z-score [9] | PBM binding z-score [10]
1 | GCGACTGGGGCATCAGCAGGTTACCACAACTTAA | -0.0917 | -0.185 | -0.291 | 0.725 | -0.793 | 0.935 | 0.922 | 1.13 | -0.162 | -0.0671
2 | GGAACGAGGGCATTCGATTTGATAGCATGGCGAT | 0.98 | 0.589 | -0.512 | 0.472 | -0.24 | 1.49 | 1.13 | 1.23 | 0.159 | 0.731
3 | TCATATAGGTAAAGGTGAAAGTGGAACGATATGA | 0.702 | 1.31 | -0.0893 | 1.28 | -0.406 | 3.54 | 4.42 | 4.97 | 4.56 | 5.14
4 | TCTGCTAGGTCAGTTGGTCATCTAACGAGCTGCC | 1.16 | 0.727 | -0.519 | 0.51 | 0.317 | 1.66 | 0.954 | 2.16 | 1.52 | 2.1
5 | CCTAGCACGCCAATCTGGGTCACTCAAGGCTTGA | 0.513 | 0.503 | -0.0137 | 0.788 | -0.333 | 2.88 | 1.61 | 2.16 | -0.246 | 1.13
6 | GGAACTAGGGCATTCGAGTTGATAGCATGGCGAT | 0.225 | 0.214 | -0.0911 | -0.433 | -0.474 | 2.54 | 3.49 | 3.04 | 0.86 | 1.91
7 | GGTACAGGGTCAGCTAGAGGCCAGAGTATGGAAA | 4.99 | 2.87 | -0.106 | 2.67 | -0.0836 | 4.62 | 4.12 | 3.78 | 0.502 | 2.27
8 | CTACCAAGGTGACCAAGGTCGTTGATTACTATTC | 0.954 | 0.863 | 0.0331 | 1.37 | -0.415 | 1.82 | 0.763 | 0.769 | -0.239 | 0.452
9 | TCTTGTAGATCAGCGGGTTAAGAAAGCTGGCCAA | 0.495 | 0.126 | -0.31 | 0.0907 | 0.392 | 0.933 | -0.329 | 1.16 | 2.52 | 1.99
10 | CGTCCAAGGTCAATGATAGGTCAGTGAAAGCATT | 6.83 | 6 | 2.8 | 4.83 | 0.895 | 5.41 | 3.87 | 4.8 | 1.74 | 3.35
11 | ACTAGTTGGTCAGCTGAGGTCACCCACAATTCGG | 3.88 | 3.1 | 2.1 | 3.2 | 0.552 | 3.63 | 1.42 | 2.6 | 0.58 | 2.01
12 | CCTACTGGGCTAAGGTCATTGATCAGTCAAAGCA | 3.85 | 3.94 | 1.87 | 3.49 | -0.0794 | 4.26 | 3.54 | 4.28 | 1.41 | 3.47
13 | TTTTGTAGATCAACAGGAGGTTAAGAAAGATCGA | 0.519 | 1.38 | 0.44 | 1.16 | 0.116 | 1.7 | 0.596 | 1.25 | 1.03 | 1.29
14 | TCTAGTTGGTCACAGGTCACACACTCGAAATGCG | 2.89 | 2.92 | 1.82 | 3.13 | 0.99 | 4.37 | 7.08 | 6.5 | 6.07 | 7.04
15 | ACTATTAGTTGACTCAGGGCAACCGATACGACGC | 0.117 | 0.225 | 0.326 | 0.195 | 0.862 | 0.023 | 0.893 | 0.163 | 0.201 | 0.123
16 | TCTAGCAGGCCAGACGGTCACTCAAGAGGTACGG | -0.139 | -0.465 | -0.491 | -0.378 | -0.934 | 0.21 | 0.662 | 1.52 | 1.72 | 1.67
17 | GCTTGAAGATCAAGGTTAAGAAAGACTAAGCTAA | 0.0422 | 0.502 | -0.466 | 0.434 | -0.944 | 1.44 | 0.0751 | 0.707 | 0.116 | 0.552
18 | CTCGAAAGGTCGTGCTCAGGTGAGTAAACCAAAC | 5.29 | 3.87 | 0.151 | 3.25 | 0.181 | 4.92 | 2.7 | 4.18 | 0.732 | 2.6
19 | CGAACTGGGTCATCCAGGACAGTGAATACATTGA | 3.3 | 1.9 | 0.0995 | 1.9 | -0.478 | 4.92 | 7.51 | 5.92 | 3.5 | 5.51
20 | ATCGAAAGGTCGAAGTGAGTATAGAGAAAGGGAA | 3.94 | 3.53 | 0.221 | 2.69 | 0.919 | 4.23 | 2.38 | 3.01 | 1.33 | 2.56
21 | TCATATAGCTAAATGCTAGGTGAAAGTCCGATCT | 0.567 | 0.2 | -0.0142 | 0.288 | -0.55 | 0.6 | 0.313 | 1.67 | 2.82 | 2.07
22 | ACAGATAGGTGAGTGAAGGTAACTCAGCTGGACG | 0.482 | 0.0886 | -0.209 | -0.39 | -0.76 | 0.462 | 0.821 | 0.426 | -0.17 | 0.325
23 | ACACCAAGGTGATCGTGAGGTCGTTGATACTAAC | 1.59 | 1.28 | 0.495 | 1.38 | -0.254 | 1.62 | 0.514 | 0.34 | -0.275 | 0.0177
